Reference: PubChem BioAssay (NCI)
About 79,000 compounds went through this panel and 15% of them were active in at least one assay; those are over-represented in the sample as a whole. The source made the active and inactive calls. Cut-off read from the data, not from the text of the source: active = growth inhibition above about 70%; inactive = the rest.

What was measured:
[1] = NCI Yeast Anticancer Drug Screen. Data for the rad50 strain (AID 155);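 note: 0% = growth of vehicle-only cultures of the same strain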; settings: S. cerevisiae rad50 strain growth inhibition, active compounds read high
Summary of the method: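 DNA repair mutant yeast, compound exposure, growth read-out; inhibition is taken relative to vehicle.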

[2] = NCI Yeast Anticancer Drug Screen. Data for the mec2-1 strain (AID 157); settings: S. cerevisiae mec2-1 strain, active compounds read high
Summary of the method: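 Cells of the genetically defined mec2-1 yeast strain are incubated with test compound. Inhibition of growth is calculated against vehicle-treated controls.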

[3] = NCI Yeast Anticancer Drug Screen. Data for the sgs1 mgt1 strain (AID 161);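 note: 0% = growth of cultures given vehicle only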; settings: S. cerevisiae sgs1 mgt1 strain, active compounds read high
Summary of the method: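 Mutant yeast exposed to compound; growth scored against vehicle-only wells.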

[4] = NCI Yeast Anticancer Drug Screen. Data for the cln2 rad14 strain (AID 165);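 note: 0% = growth equal to vehicle treated cultures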; settings: S. cerevisiae cln2 rad14 strain, active compounds read high
Summary of the method: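 The screen exposed genetically defined yeast (cln2 rad14) to test compounds and scored growth inhibition relative to vehicle-treated controls.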

[5] = NCI Yeast Anticancer Drug Screen. Data for the bub3 strain (AID 167); settings: S. cerevisiae bub3 mutant strain, active compounds read high
Summary of the method: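 In this screen, a yeast mutant lacking normal mitotic checkpoint function is challenged with compound. Relative growth versus vehicle gives the inhibition value.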

[6] = NCI Yeast Anticancer Drug Screen. Data for the mlh1 rad18 strain (AID 175); settings: S. cerevisiae mlh1 rad18 strain growth inhibition, active compounds read high
Summary of the method: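 Compound-treated yeast growth, normalised to vehicle controls. Strain bears defined DNA repair mutations.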

[7] = at 5.0 µM (retest, dose inferred, filed as 0.5)
[8] = at 50.0 µM (retest, dose inferred, filed as 5.0)

Measured: growth inhibition

Cc1ccc(NC(=O)Oc2ccc(C(C)(C)C)cc2Br)cc1NC(=O)Oc1ccc(C(C)(C)C)cc1Br
inactive: [1]; [7] 8% | [1]; [8] 26% | [1]; at 50.0 µM 40.1% | [2]; [7] -4% | [2]; [8] 13% | [2]; at 50.0 µM 60% | [3]; [7] 3% | [3]; [8] 14% | [3]; at 50.0 µM 49.7% | [4]; [7] 2% | [4]; [8] 11% | [4]; at 50.0 µM 19.9% | [5]; [7] 0% | [5]; [8] 28% | [5]; at 50.0 µM 28.4% | [6]; [7] 4% | [6]; [8] 53%
active: [6]; at 50.0 µM 79.2%

C=CS(=O)(=O)c1ccc2ccccc2c1
inactive: [1]; [7] -100% | [2]; [7] -22% | [3]; [7] -20% | [4]; [7] -34% | [5]; [7] -35% | [6]; [7] -93%
active: [1]; [8] 97% | [1]; at 50.0 µM 99.5% | [2]; [8] 98% | [2]; at 50.0 µM 99.4% | [3]; [8] 98% | [3]; at 50.0 µM 99.2% | [4]; [8] 97% | [4]; at 50.0 µM 98.7% | [5]; [8] 97% | [5]; at 50.0 µM 98.8% | [6]; [8] 97% | [6]; at 50.0 µM 99%

CC1(C)CCC[C@@]2(C)C1CC[C@@]1(CO1)[C@@H]2/C=C\C(C=O)CC=O (stereo not given in full)
inactive: [1]; [7] 60% | [2]; [7] 36% | [3]; [7] 59% | [6]; at 50.0 µM -27.4%
active: [1]; [8] 99% | [1]; at 50.0 µM 92.9% | [2]; [8] 100% | [2]; at 50.0 µM 94.2% | [3]; [8] 100% | [3]; at 50.0 µM 94.5% | [4]; [7] 70% | [4]; [8] 100% | [4]; at 50.0 µM 92.7% | [5]; [7] 79% | [5]; [8] 100% | [5]; at 50.0 µM 93.3% | [6]; [7] 87% | [6]; [8] 99%

CN(C)CCCNc1cc(O)c2c(c1O)C(=O)c1ccccc1C2=O
inactive: [1]; [7] 22% | [2]; [7] 18% | [3]; [7] 26% | [4]; [7] -16% | [5]; [7] 13% | [6]; [7] 16%
active: [1]; [8] 98% | [1]; at 50.0 µM 99.2% | [2]; [8] 94% | [2]; at 50.0 µM 97.6% | [3]; [8] 96% | [3]; at 50.0 µM 98.3% | [4]; [8] 94% | [4]; at 50.0 µM 94.8% | [5]; [8] 97% | [5]; at 50.0 µM 98.3% | [6]; [8] 98% | [6]; at 50.0 µM 99%

Cc1ccccc1SCc1nc2ccccc2c(C)[n+]1[O-]
active: [1]; [8] 73% | [6]; [8] 89%
inactive: [1]; [7] -3% | [1]; at 50.0 µM 35.5% | [2]; [7] 4% | [2]; [8] 63% | [2]; at 50.0 µM 45.2% | [3]; [7] 9% | [3]; [8] 68% | [3]; at 50.0 µM 58.7% | [4]; [7] -1% | [4]; [8] 44% | [4]; at 50.0 µM 35% | [5]; [7] -1% | [5]; [8] 69% | [5]; at 50.0 µM 59% | [6]; [7] 42% | [6]; at 50.0 µM 59.9%

CCCN(CCC)c1ccc(/C=C/c2ccnc3ccccc23)cc1
inactive: [1]; [7] 9% | [2]; [7] -10% | [3]; [7] -4% | [4]; [7] -18% | [4]; [8] 60% | [4]; at 50.0 µM 58% | [5]; [7] -12% | [6]; [7] -7%
active: [1]; [8] 74% | [1]; at 50.0 µM 91.2% | [2]; [8] 88% | [2]; at 50.0 µM 92% | [3]; [8] 82% | [3]; at 50.0 µM 92.7% | [5]; [8] 88% | [5]; at 50.0 µM 92% | [6]; [8] 86% | [6]; at 50.0 µM 89.7%

COc1ccc(-c2c(COC(C)=O)c(COC(C)=O)c3n2CCC3)cc1
inactive: [1]; [7] -4% | [1]; [8] 34% | [2]; [7] -4% | [2]; [8] 19% | [3]; [7] -6% | [3]; [8] 23% | [4]; [7] -3% | [4]; [8] -4% | [5]; [7] -6% | [5]; [8] -3% | [6]; [7] -6% | [6]; [8] 40%
active: [1]; at 50.0 µM 98.5% | [2]; at 50.0 µM 99.1% | [3]; at 50.0 µM 98.9% | [4]; at 50.0 µM 97.8% | [5]; at 50.0 µM 98.8% | [6]; at 50.0 µM 98.8%

CN1CCCC1c1cccc(Br)c1 (stereo not given)
active: [1]; [8] 81%
inactive: [1]; [7] -163% | [1]; at 50.0 µM 59% | [2]; [7] -51% | [2]; [8] 26% | [2]; at 50.0 µM 17.1% | [3]; [7] -65% | [3]; [8] 37% | [3]; at 50.0 µM 21.6% | [4]; [7] -75% | [4]; [8] 50% | [4]; at 50.0 µM -1.05% | [5]; [7] -69% | [5]; [8] 54% | [5]; at 50.0 µM -8.55% | [6]; [7] -125% | [6]; [8] 50% | [6]; at 50.0 µM 26.1%

Cc1cc(C)c(CCCC(=O)c2c(C)cc(C)cc2C)c(C)c1
inactive: [1]; [7] -7% | [1]; [8] 28% | [1]; at 50.0 µM 9.85% | [2]; [7] -4% | [2]; [8] 1% | [2]; at 50.0 µM -1.6% | [3]; [7] -7% | [3]; [8] 23% | [3]; at 50.0 µM 9.85% | [4]; [7] 1% | [4]; [8] -10% | [4]; at 50.0 µM 29.1% | [5]; [7] 1% | [5]; [8] 6% | [5]; at 50.0 µM 15.6% | [6]; [7] -3% | [6]; [8] -12% | [6]; at 50.0 µM 9.75%

O=C1CCC(Cc2ccccc2Br)C(=O)N1 (stereo not given)
active: [3]; [8] 92% | [3]; at 50.0 µM 97.2%
inactive: [1]; [7] -5% | [1]; [8] 10% | [1]; at 50.0 µM -10.8% | [2]; [7] -1% | [2]; [8] 6% | [2]; at 50.0 µM 36% | [3]; [7] 11% | [4]; [7] -4% | [4]; [8] 8% | [4]; at 50.0 µM -39.2% | [5]; [7] -4% | [5]; [8] 6% | [5]; at 50.0 µM -45.5% | [6]; [7] -7% | [6]; [8] 6% | [6]; at 50.0 µM 6.35%
